Values joined by “and” are separate entries in the source; they are usually repeats but may differ in a detail not shown here. Equal values may be shown once. Inconclusive results are not listed. A structure can be active in one record and inactive in another. Active and inactive are the calls of the source. The call rests on the fitted dose curve; in most records, active means well fitted curve in the direction sought with a large enough effect; inconclusive means small, poorly fitted or top-dose-only effect, or another doubt; inactive means no such curve, though single readings can be large; an effect the other way counts as inactive or inconclusive.

A short description of test [1]: NCATS anti-infectives library activity on HEK293 viability as a counter-qHTS vs the C. elegans viability qHTS (AID 1745854).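 Further: HEK293 cells exposed to compounds for 24 hr before the viability read; on the % scale 0 is the no-effect control and ±100 the full control effect.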 A digest of the protocol: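 Compound titrations (final up to 41.7 uM) were incubated with HEK293 cells for 24 hr at 37C under 5% CO2. Viable cells were quantified with CellTiter-Glo after 10 min at ambient temperature.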
Test [2] addresses Metallo-beta-lactamase type 2 (Klebsiella pneumoniae) (UniProt C7C422). Kind of test: qHTS to identify inhibitors of the New Delhi Metallo-beta-lactamase (NDM): assay validation screen against the NCATS LOPAC Collection (AID 1794843).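 Further: nitrocefin turnover by NDM-1 measured as 485 nm absorbance at plateau; series mostly up to about 38 µM; on the % scale 0 is the no-effect control and ±100 the full control effect.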 A digest of the protocol:
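NDM-1 at 2 nM final in 50 mM HEPES pH 7.0, 1 uM ZnSO4, 0.01% Tween20, preincubated with LOPAC compounds pinned in DMSO; 50 uM nitrocefin (stock) added. Hydrolysis read as absorbance at 485 nm in the plateau phase.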
(Quantitative high-throughput screening tests each substance at several concentrations.)

In test [3] the target is Glutathione peroxidase 1 (Homo sapiens) (UniProt P07203). Kind of test: Primary qHTS Assay for Inhibitors of Recombinant Selenoprotein Glutathione Peroxidase 1 (GPX1) (AID 1845191). Further: nearly all actives have a fitted effect of over 65% in size. Further: potency means the concentration at half of the fitted maximal effect. A digest of the protocol:
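GR-coupled readout: NADPH consumption tracked by fluorescence, ex 340/em 450 nm, at t=0 and after 15 min at RT. Final mix 10 nM GPX1, 1 mM GSH, 0.5 mM CHP, 0.5 mM NADPH, 100 nM GR, 0.01% BSA, following 30 min enzyme–compound preincubation.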

Test [4] deals with Phospholipid hydroperoxide glutathione peroxidase GPX4 (Homo sapiens) (UniProt P36969). Nature of the test: Primary qHTS Assay for Inhibitors of Recombinant Selenoprotein Glutathione Peroxidase 4 (GPX4) (AID 1845192). Further: nearly all actives have a fitted effect of over 65% in size. Further: potency means the concentration at half of the fitted maximal effect. A digest of the protocol:
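Steps: GPX4 plus compound, 30 min RT; add GR/GSH/NADPH master mix; start with cumene hydroperoxide; read 340/450 nm fluorescence at 0 and 15 min. Finals were 200 nM GPX4, 1 mM GSH, 0.5 mM CHP, 0.5 mM NADPH, 100 nM GR.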

Test [5] can be described thus: Quantitative High-Throughput drug screen in 47 multiple myeloma cell lines against the NCATS MIPE library collection: Delta47_JCRB cell viability assay (AID 1918925; further: nearly all actives have a fitted effect of over 45% in size; further: potency means the concentration at half of the fitted maximal effect). A digest of the protocol:
(§1)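 qHTS of the MIPE 4.0 collection: 500 myeloma cells/well, 48 h drug exposure at 37C in 5% CO2, then CellTiter-Glo for 5 min at room temperature before luminescence reading.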

Test [6] is described as follows: Quantitative High-Throughput drug screen in 47 multiple myeloma cell lines against the NCATS MIPE library collection: EJM_DSMZ cell viability assay (AID 1918926; further: nearly all actives have a fitted effect of over 30% in size; further: potency means the concentration at half of the fitted maximal effect). The procedure, abridged: as §1
Test [7] is described as follows: Quantitative High-Throughput drug screen in 47 multiple myeloma cell lines against the NCATS MIPE library collection: AMO1_DSMZ cell viability assay (AID 1918927; further: nearly all actives have a fitted effect of over 30% in size; further: potency means the concentration at half of the fitted maximal effect). A digest of the protocol:
as §1

Test [8] concerns the target Nicotinamide N-methyltransferase (Homo sapiens) (UniProt P40261). Kind of test: Confirmatory Screen for Target Class Profiling of Small Molecule Inhibitors of Methyltransferases (AID 1745852). To be noted: MTase-Glo luminescence, SAH detection, recombinant enzyme; measured here: NNMT max response; stronger effect = lower value.
In test [9] the target is Phenylethanolamine N-methyltransferase (Homo sapiens) (UniProt P11086). The description is as above. To be noted: MTase-Glo luminescence, SAH detection, recombinant enzyme; measured here: PNMT max response; stronger effect = lower value.
Test [10] addresses Luciferin 4-monooxygenase (Photinus pyralis) (UniProt P08659). Nature of the test: Primary firefly luciferase (FLuc) qHTS assay for identification of artifact compounds. (AID 1845220). Further: nearly all actives have a fitted effect of over 60% in size. The procedure, abridged: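 Enzymatic FLuc inhibition assay: compounds pre-exposed to luciferin/ATP (10 uM each) for 15 min, then purified P. pyralis enzyme at 10 nM added. Read-out: luminescence at 5 min.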

In test [11] the test system is Nanoluciferase (engineered Oplophorus gracilirostris luciferase). Kind of test: Primary Nanoluciferase (NLuc) qHTS assay for identification of artifact compounds. (AID 1845222).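 Further: NLuc secreted into diluted conditioned medium of S16 cells; series mostly up to about 54 µM; 0% = DMSO and -100% = no enzyme.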 A digest of the protocol:
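S16 cell supernatant NLuc, 1:55; cpds qHTS; 15 min RT dark; Nano-Glo substrate 1:100, 5 min; luminescence; Hill fit of % inhibition.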

A short description of test [12]: Primary redox qHTS assay for identification of artifact compounds. (AID 1845223).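 Further: 0% = DMSO and 100% = reference compound.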 The procedure, abridged:
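Redox-cycling detection via DTT (250 uM final) oxidation coupled to Amplex Red (25 uM)/HRP (250 mU/mL) in HBSS. 15 min preincubation plus 30 min after DTT, room temperature. Ex/Em 525/598 nm; 4-parameter Hill fit against DMSO and 10 uM DA3003.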

Test [13] in a line: Quantitative High-Throughput drug screen in 47 multiple myeloma cell lines against the NCATS MIPE library collection: FR4_PLB cell viability assay (AID 1918924;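 further: 100% = DMSO-treated cells and 0% = wells with media only; nearly all actives have a fitted effect of over 35% in size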). The procedure, abridged:
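Steps: seed 500 cells per well; pin-transfer MIPE 4.0 library; incubate 48 h at 37C, 5% CO2, humidified; add CellTiter-Glo, 5 min room temperature; read luminescence.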

Test [14] in a line: Primary fluorescence-based thiol-reactive (MSTI) qHTS assay for identification of artifact compounds. (AID 1845221).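 Further: series mostly up to about 54 µM; thiol-reactive compounds lower the probe fluorescence signal; nearly all actives have a fitted effect of over 65% in size.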 The procedure, abridged:
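In PBS pH 7.4 with 2% DMSO, each compound met 4 uM MSTI for one hour at ambient temperature, shielded from light, before fluorescence detection.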

Glutathione peroxidase 1 (Homo sapiens), sequence (P07203 whole entry, looked up): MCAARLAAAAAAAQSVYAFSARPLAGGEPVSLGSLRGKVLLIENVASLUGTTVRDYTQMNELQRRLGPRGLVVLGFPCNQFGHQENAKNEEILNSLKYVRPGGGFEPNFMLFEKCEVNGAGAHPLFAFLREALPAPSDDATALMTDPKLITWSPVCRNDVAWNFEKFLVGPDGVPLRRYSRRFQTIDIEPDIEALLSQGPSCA
Phospholipid hydroperoxide glutathione peroxidase GPX4 (Homo sapiens), sequence (P36969 whole entry, looked up): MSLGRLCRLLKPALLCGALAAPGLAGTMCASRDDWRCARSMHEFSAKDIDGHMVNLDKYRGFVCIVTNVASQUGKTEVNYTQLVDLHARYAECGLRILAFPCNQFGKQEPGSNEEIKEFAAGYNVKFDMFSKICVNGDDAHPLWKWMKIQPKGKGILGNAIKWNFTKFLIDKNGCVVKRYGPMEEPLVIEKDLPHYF
Phenylethanolamine N-methyltransferase (Homo sapiens), sequence (P11086 whole entry, looked up): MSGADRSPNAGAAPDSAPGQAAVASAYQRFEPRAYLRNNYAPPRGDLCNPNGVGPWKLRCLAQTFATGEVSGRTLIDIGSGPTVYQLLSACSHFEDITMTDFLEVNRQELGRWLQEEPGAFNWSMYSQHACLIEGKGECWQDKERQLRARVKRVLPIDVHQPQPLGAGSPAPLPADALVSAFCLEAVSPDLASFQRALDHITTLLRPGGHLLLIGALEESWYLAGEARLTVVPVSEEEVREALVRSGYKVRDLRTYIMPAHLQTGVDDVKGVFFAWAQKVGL
Metallo-beta-lactamase type 2 (Klebsiella pneumoniae), sequence (C7C422 whole entry, looked up): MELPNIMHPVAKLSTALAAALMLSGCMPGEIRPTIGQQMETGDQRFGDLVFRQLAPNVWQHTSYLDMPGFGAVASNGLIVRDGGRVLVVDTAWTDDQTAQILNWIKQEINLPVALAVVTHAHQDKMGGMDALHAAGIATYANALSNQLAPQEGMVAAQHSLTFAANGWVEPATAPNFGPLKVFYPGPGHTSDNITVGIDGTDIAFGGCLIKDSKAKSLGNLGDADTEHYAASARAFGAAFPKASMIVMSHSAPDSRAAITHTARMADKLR
Nicotinamide N-methyltransferase (Homo sapiens), sequence (P40261 whole entry, looked up): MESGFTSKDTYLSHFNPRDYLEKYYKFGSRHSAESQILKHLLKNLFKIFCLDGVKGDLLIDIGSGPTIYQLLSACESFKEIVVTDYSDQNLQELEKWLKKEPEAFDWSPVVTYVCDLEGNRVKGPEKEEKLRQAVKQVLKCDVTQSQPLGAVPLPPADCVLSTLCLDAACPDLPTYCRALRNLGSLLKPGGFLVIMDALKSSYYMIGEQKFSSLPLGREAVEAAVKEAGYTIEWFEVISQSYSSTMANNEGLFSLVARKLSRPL

For `Cc1cnc(NC(=O)C2=C(O)c3ccccc3S(=O)(=O)N2C)s1`, the outcome in test [1] and in test [2] was “inactive” in each case. The Potency result in test [3], in [4], in test [5], in test [6] and in test [7] was “inactive” throughout.

For the molecule `COc1cc(Nc2ncc3c(n2)-c2ccc(Cl)cc2C(c2c(F)cccc2OC)=NC3)ccc1C(=O)O`, the activity in test [8] is -15.5%; in test [9], 2.42%. Further, the Potency entry in test [4], in test [10], in test [13] and in [6] was “inactive” throughout. For the same molecule, the outcome in [11] and in [12] was “inactive” in each case.

Consider `COc1ccc2nc(S(=O)Cc3ncc(C)c(OC)c3C)[nH]c2c1` (stereo unspecified), for which the outcome in [1] is “inactive”. Further, the Potency in [3] was 5.08 µM (active) and inactive; in test [4], 11.4 µM (active); in test [6], 18.7 µM (active). The Potency entry in [13] is “inactive”.

Take `Nc1nccc(-c2ccc3noc(-c4ccc(Cl)cc4)c3c2)n1`: the activity in test [8] is -9.7%; in [9] it was -0.0134%. Besides, the Potency entry in test [3] and in test [6] was “inactive” each time.

Turning to `Cn1cnc2c(F)c(Nc3ccc(Br)cc3Cl)c(C(=O)NOCCO)cc21`, the outcome in test [1] and in test [11] was “inactive” throughout. The Potency result in test [3], in test [4], in test [10], in [14] and in test [5] was “inactive” each time. In addition, the Potency in [7] was 0.833 µM (active).

Consider `OC[C@H](Cc1ccccc1)Nc1nc(Oc2ccc3c(c2)CCC3)nc2c1ncn2Cc1ccc(-c2ccccc2)cc1`, for which the activity in [8] is -17.3%; in test [9] it was -16%. In addition, the Potency entry in test [3], in test [4], in [13] and in [6] was “inactive” in each case.

As for `Cc1cnc(Nc2ccc(OCCN3CCCC3)cc2)nc1Nc1cccc(S(=O)(=O)NC(C)(C)C)c1`, the activity in test [8] is -31.4%; in test [9], -8.53%. The Potency entry in test [3], in test [4], in test [10] and in [13] was “inactive” each time. Besides, the outcome in test [11] is “inactive”. In test [7], the Potency is 0.418 µM (active).

In the case of `O=C(c1cc(Cc2n[nH]c(=O)c3ccccc23)ccc1F)N1CCN(C(=O)C2CC2)CC1`, the outcome in [1], in test [11] and in test [12] was “inactive” each time. The Potency entry in test [4], in test [10] and in [13] was “inactive” throughout.

`CCCC(CCC)C(=O)O`: the outcome in test [1] and in test [2] was “inactive” in each case. Besides, the Potency entry in test [4], in test [13], in test [6] and in [7] was “inactive” in each case.

Take `CN1CCN(CCCN2c3ccccc3Sc3ccc(C(F)(F)F)cc32)CC1`: the outcome in test [1] and in test [2] was “inactive” each time. In addition, the Potency result in [4], in test [13], in [6] and in [7] was “inactive” throughout. The Potency in test [5] was 4.69 µM (active).

As to `O=C1CCC(N2C(=O)c3ccccc3C2=O)C(=O)N1` (stereo unspecified), the outcome in test [1] and in test [2] was “inactive” in each case. The Potency entry in [3], in [4], in test [13], in [5] and in [6] was “inactive” each time.

For `CS(=O)(=O)c1cccc(CNc2nc(Nc3ccc4c(c3)CCC(=O)N4)ncc2C(F)(F)F)c1`, the activity in [8] was -47.6% and -27.3%; in test [9], -7.63% and -9.92%. Besides, the outcome in test [2] and in test [11] was “inactive” in each case. Besides, the Potency result in test [4] and in test [10] was “inactive” each time. The Potency in test [5] was 18.7 µM (active); in test [6], 23.5 µM (active); in test [7] it was 9.35 µM (active).

The values are drawn from PubChem BioAssay (NCATS).
